The list is not random: actives were taken first. Their share in the collection is about 9.3%.
HCV inh: inhibitors of hepatitis C virus infection; Huh7.5.1 HCVcc-Cre infection, luciferase reporter, 44 h; Potency, µM (titrated, usually from 41.8 µM), for inactives: at the top dose activity change, negative = inhibition, most hits filed as inhibitors; 340,000 compounds, 3.4% hits; AID 651820; also: potency is read from the fitted curve at half-maximal effect
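Cells (1,000/well) were plated 4 h before compound, then infected with HCVcc-Cre virus (~0.5 moi). After 44 h further culture, infection was read as luciferase luminescence following a 15 min substrate incubation at room temperature.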
VACV mCherry inh: inhibitors of vaccinia virus infection (mCherry reporter signal) | Vaccinia virus mCherry reporter infection, fluorescence | Potency, µM (top dose mostly 36.5 µM), for the others: top-dose activity change, negative = inhibition, hits mostly inhibitors | 310,000 compounds, 0.63% hits | AID 720579; calls by dose curve; tested in A549 cells; also: potency is read from the fitted curve at half-maximal effect; nearly all actives have a fitted effect of over 35% in size
FMDV antiviral: foot and mouth disease virus antiviral activity; FMDV antiviral cell-based qHTS; Potency, µM (top dose mostly 57.9 µM), for the others: top-dose activity change, negative = inhibition, most hits filed as inhibitors; 410,000 compounds, 1.2% hits; AID 1159524; calls by dose curve; tested in HEK293T cells; also: read-out not given here; potency is read from the fitted curve at half-maximal effect; nearly all actives have a fitted effect of over 45% in size
Sm TGR inh: S. mansoni TGR enzyme inhibition | Potency, µM (series often up to 114 µM), for the others: at the highest dose activity change, negative = inhibition, most hits filed as inhibitors | purified TGR, DTNB reduction, TNB absorbance 405 nm | Q962Y6 | 360,000 compounds, 3% hits; also: potency is read from the fitted curve at half-maximal effect; nearly all actives have a fitted effect of over 60% in size
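Kinetic colorimetric format: TGR-catalysed, NADPH-driven DTNB reduction monitored via TNB absorbance. Enzyme dispensed at 20 nM; compound exposure 15 min at room temperature before reaction start.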
HCMV antiviral: human cytomegalovirus inhibition; HFF cells, HCMV-luciferase reporter, 72 h; stronger effect = lower value; activity change, negative = inhibition, % at 57.5 µM; 410,000 compounds, 4.5% hits; in the data active = activity change below about -60%; inconclusive = no clear call, values can overlap the other calls; inactive = above about -39%
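After 16 h attachment at 37C, HFF cells received test compound and HCMV-luciferase (1 PFU/cell); reporter luminescence read 72 h later, data normalized against buffer-only and known inhibitor Salinomycin.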
Vaccinia Venus: inhibitors of vaccinia virus (Venus reporter) | Potency, µM (series often up to 36.5 µM), inactives show at the highest dose activity change, negative = inhibition, hits mostly inhibitors | AID 720580 | 330,000 compounds, 0.46% hits | Vaccinia virus Venus reporter expression, fluorescence; calls by dose curve; tested in A549 cells; also: potency is read from the fitted curve at half-maximal effect; nearly all actives have a fitted effect of over 30% in size
Active calls of the source: *; i = inactive; ? = inconclusive; . = no result given; [ ] = another dose, or the depositor's remark. Unless noted, calls follow the shape of the dose curve; as a rule, active = well fitted curve in the direction sought with a large enough effect; inconclusive = small, poorly fitted or top-dose-only effect, or another doubt; inactive = no such curve, though single readings can be large; an effect the other way counts as inactive or inconclusive. % is scaled to controls: 0 for no effect and ±100 for the full control effect.

SMILES | HCV inh | VACV mCherry inh | FMDV antiviral | Sm TGR inh | HCMV antiviral | Vaccinia Venus
COc1ccc(N/C=C/C(=O)c2ccc(Cl)cc2)cc1 | 0.6% | i | -10.4% | 4.6% | 97.0 | -14.8%
CN(C)S(=O)(=O)c1cccc(COc2ccccc2C(=O)Nc2ccccc2)c1 | ? | -11.8% | 0.0% | -11.8% | -27.2 | -14.4%
O=C(NC1CCCC1)c1cccc(NC(=O)c2ccco2)c1 | 1.0% | . | 7.1% | 7.7% | -106.6* | .
COc1ccc(OC)c(CCNC(=O)Cn2nc(C)c3c(C)n(-c4ccc(C)cc4)nc3c2=O)c1 | 1.12µM* | -29.7% | ? | -27.3% | -91.8* | ?
CC1=C(C(=O)OC(C)C)C(c2ccc(N(C)C)cc2)C2=C(CC(C)(C)CC2=O)N1 (centres undefined) | ? | -29.8% | 17.7% | 1.3% | -10.3 | -20.7%
CCc1nn(C(C)C(=O)NCc2cccc(Cl)c2)c(=O)c2cc3occc3n12 (centres undefined) | 8.91µM* | . | -10.2% | 5.5% | 0.0 | .
O=C1CSC(=S)N1c1cccc(Br)c1 | -4.7% | 13.6% | ? | -3.0% | -77.3* | 9.5%
CCc1ccc(NC(=O)CSc2nc(NS(=O)(=O)c3ccccc3)cc(=O)[nH]2)cc1 | ? | 8.91µM* | -1.5% | -2.6%[57.1 µM] | 28.9 | -2.9%
COc1ccc2ccccc2c1/C=N/NC(=O)c1cccc([N+](=O)[O-])c1 | ? | i | 1.6% | 9.9% | -61.9* | -13.0%
O=C(NCc1ccco1)C1CCN(c2nnc(-n3cccc3)s2)CC1 | -10.1% | i | -2.5% | -2.7% | -66.5* | -4.5%
O=C(O)c1cccc(NS(=O)(=O)/C=C/c2ccccc2)c1 | 9.8% | . | -6.5% | 0.0% | 28.6 | .
CCCCN1C(=O)C(=O)N(CC(=O)c2cc(C)n(-c3cc(C)on3)c2C)C1=O | 20.1% | . | 0.0% | 1.6% | -16.8 | .
Cc1ccc(CN(Cc2ccc(C)o2)C(=S)NCC(=O)O)cc1 | 2.2% | -9.2% | -9.7% | -9.8% | ? | -7.2%
O=C1NC(=O)N(Cc2ccccc2Cl)C(=O)/C1=C/c1cccs1 | 38.3% | -14.9% | 22.4µM* | -22.0% | -96.8* | ?
O=C(c1ccncc1)N1CCN(c2cc(-c3ccccc3)nc3cc(-c4cccc(Cl)c4)nn23)CC1 | . | ? | 28.2µM* | . | 6.0 | ?
CCOC(=O)N1CCC(N(CCN(C)C)C(=S)Nc2ccccc2OCC)CC1 | 15.5% | . | -10.7% | -5.5% | -14.1 | .
S=c1[nH]nc(-c2ccccc2Cl)n1/N=C/C=C/c1ccco1 | 1.6% | i | -13.9% | 20µM* | -4.9 | -3.2%
O=C(O)C1C2CCC(CC2)C1C(=O)O (centres undefined) | 21.6% | i | -18.0% | . | -1.8 | -2.4%
C[C@H](NC(=O)c1nc[nH]c1C(=O)NCc1ccccc1)c1ccccc1 | ? | -21.8% | -21.1% | 7.9% | 39.6 | -15.7%
Cc1ccc(CN2C(=O)C(=O)c3cc(C)ccc32)cc1 | ? | -28.3% | 9.0% | . | ? | -26.5%
COc1cccc(/C=N/NC(=O)c2cc3c(OC)cccc3[nH]2)c1O | ? | ? | -9.4% | 2.9% | -75.0* | ?
COC(=O)c1ccc(S(=O)(=O)NCc2ccc(OC)cc2)n1C | 3.8% | -21.1% | -7.0% | 6.9% | 12.5 | -11.3%
O=C(CN1CCN(c2ccccc2F)CC1)NC(=O)NCc1ccco1 | 9.5% | i | -8.8% | 28.2µM* | 7.4 | -8.1%
CC(C)(C)c1ccc(C(=O)Nc2nnc3n2CCS3)cc1 | . | -16.5% | 16.0% | 0.8% | -84.2* | -15.2%
O=S(=O)(c1ccc2c(c1)CCC2)N1CCN(c2nc(-c3ccccc3)nc3ccccc23)CC1 | . | 0.0% | . | . | . | -15.9%
SMILES | HCV inh | VACV mCherry inh | FMDV antiviral | Sm TGR inh | HCMV antiviral | Vaccinia Venus
COC(=O)c1cc(NC(=O)c2ccc(Cn3cc(Cl)cn3)o2)cc(C(=O)OC)c1 | ? | -12.4% | ? | -14.9% | -32.0 | -1.7%
O=C(CCCOc1ccccc1)Nc1cccnc1 | 7.1% | -1.0% | 10.8% | -21.4% | -33.6 | -5.5%
O=C(NN1C(=O)C2C3C=CC(C3)C2C1=O)c1cccc(Cl)c1 (centres undefined) | -11.0% | -17.4% | -20.1% | -12.9% | -36.7 | -1.9%
Cc1cc(C)cc(-n2ncc3c2CCCC3NC(=O)c2cc(C)oc2C)c1 (centres undefined) | ? | -18.7% | -24.6% | ? | ? | -23.3%
O=C(NCCc1ccccc1)c1cccc(N2C(=O)C3CC=CCC3C2=O)c1 (centres undefined) | 17.6% | i | -22.3% | -7.8% | -27.1 | -5.2%
Cc1onc(-c2c(F)cccc2Cl)c1C(=O)ONC(=O)c1ccco1 | 7.0% | . | -15.7% | 12.6µM* | 14.9 | .
CCCCCCCC(=O)N/N=C/c1ccc(Br)cc1 | -21.6% | . | 17.6% | -34.5% | -34.6 | .
Oc1ccc(C23CCCC2C2(CCCC2)c2ccc(O)cc2O3)c(O)c1 (centres undefined) | 10µM* | . | -23.7% | -16.1% | ? | .
Cc1ccc(S(=O)(=O)CCc2nnc(N)s2)cc1C | 9.4% | -11.0% | . | 0.3% | 21.0 | -11.6%
Cc1cccc(C)c1NC(=O)c1nc(S(=O)(=O)Cc2ccccc2)ncc1Cl | ? | -29.3% | 28.2µM* | 12.6µM* | -100.1* | -8.6%
O=C(CC[C@H]1O[C@@H](n2cnc3c(NC(=O)c4ccccc4)ncnc32)[C@H](O)[C@@H]1O)NCc1ccc2c(c1)OCO2 | . | 12.5% | -0.4% | . | -19.9 | -12.7%
O=C1CCCC2=C1C(c1ccc(O)cc1)c1c(ccc3ccccc13)N2 (centres undefined) | -0.6% | ? | -6.7% | 25.1µM* | -5.3 | -21.4%
O=C(Nc1ccc(C(=O)N2CCCCC2)cc1)C1=CSCCO1 | 25.5% | . | 63.7% | -11.5% | -19.7 | .
CCOc1ccccc1N(CC(=O)Nc1ccccc1)S(=O)(=O)c1ccccc1 | -20.9% | . | 10.0% | -18.2% | -97.7* | .
O=C1OC/C(=C(/O)c2ccc(Cl)cc2)C1=O | 21.3% | . | 4.8% | 15.8µM* | -25.9 | .
CCC(C)NC(=O)Cn1cnc2sc(C)c(S(=O)(=O)N3CCCCC3)c2c1=O (centres undefined) | 19.7% | -2.9% | -1.4% | 0.2% | -21.0 | 9.2%
COc1cccc(C(=O)N/N=C/c2ccc(OC)c(COc3ccccc3C(N)=O)c2)c1 | ? | . | -27.3% | -2.6% | -8.7 | .
O=C(NCC(c1ccco1)N1CCOCC1)c1ccc([N+](=O)[O-])cc1 (centres undefined) | 19.7% | -11.2% | -8.4% | 3.98µM* | 0.0 | -1.3%
COc1ccc(C(=O)Nc2ccc3c(c2)OCCO3)cc1 | -3.5% | i | . | -1.7% | 60.6 | -8.2%
O=C(O)CCC(=O)N1N=C(c2ccc(Br)cc2)CC1c1cccc(Br)c1 (centres undefined) | 6.7% | i | -12.5% | 2.0% | -15.4 | -13.2%

Bioassay records deposited in PubChem by National Center for Advancing Translational Sciences (NCATS).
